Screens from PubChem BioAssay.
In the library only some 2.5% were active in any assay of this set; here they are far more common.
ATG4B inhibitor: ATG4B protease inhibitors, primary screen, biochemical, fluorescence, uHTS; 340,000 tested, 0.51% active; ATG4B cleavage of LC3-PLA2, NBD-HPC fluorescence, 1 h; Cysteine protease ATG4B (Homo sapiens), Q9Y4P1; inhibition, % at 8.33 µM; in the data active = inhibition above about 40%
Target sequence (Q9Y4P1 whole entry, looked up): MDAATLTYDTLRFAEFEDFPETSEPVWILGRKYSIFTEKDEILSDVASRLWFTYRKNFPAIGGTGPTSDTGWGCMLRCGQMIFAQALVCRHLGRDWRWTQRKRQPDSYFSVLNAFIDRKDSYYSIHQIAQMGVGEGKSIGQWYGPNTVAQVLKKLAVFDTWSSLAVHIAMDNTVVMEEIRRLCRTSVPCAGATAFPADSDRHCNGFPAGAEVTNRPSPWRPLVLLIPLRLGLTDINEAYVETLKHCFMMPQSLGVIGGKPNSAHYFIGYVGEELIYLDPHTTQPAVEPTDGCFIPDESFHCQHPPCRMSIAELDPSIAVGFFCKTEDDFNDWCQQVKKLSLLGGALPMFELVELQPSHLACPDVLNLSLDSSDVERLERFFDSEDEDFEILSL
V-ATPase pH: regulators of yeast V-ATPase proton pumping, primary screen, pHLuorin cytosolic pH fluorescence. S. cerevisiae. response, % at 10 µM. 350,000 tested, 0.37% active; in the data active = response mostly above about 7.3%, no sharp cut-off; inactive = mostly below about 5.4%; note: actives read high
SUMO Mot1 rescue: yeast Mot1-301 growth rescue at high temperature, primary screen, SUMOylation pathway inhibitor project, S. cerevisiae, ATP luminescence, 38.5C; growth rescue, % at 18.8 µM; S. cerevisiae Mot1-301 growth rescue; percent above DMSO median, 100 means doubled; AID 2716, 2010; 320,000 tested, 1% active;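 active = every valid replicate shows activation above 250% relative to neutral control wells; inactive = the rest, any valid replicate at or below 250%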;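 note: OY570 slx delta 5 strain wells were the positive control but not used for scaling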
AI-2 QS modul: Vibrio harveyi AI-2 quorum sensing modulators, primary screen, JMH597 strain, luminescence/OD600 ratio; activity change, % at 7.5 µM; Vibrio harveyi JMH597 AI-2 luminescence/OD600 ratio, 9 h; active compounds read low; strain lacks LuxN and CqsS sensors; 0 = neutral-control median; 300,000 tested, 0.4% active; AID 2094, 2009; in the data active = activity change below about -75%, passing the limit was not always enough;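 note: luminescence divided by OD600 gain over 9 h not by final OD600 alone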
Efflux pump inh: inhibitors of Candida efflux pumps in yeast, primary screen, S. cerevisiae, Nile Red, multiplex; inhibition, % at 10 µM; S. cerevisiae Candida pump triplex; 330,000 tested, 0.44% active; AID 485275, 2010;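 active = plate passing quality check with inhibition over a set limit, or well fluorescence over plate mean plus 4 SD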;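 note: Nile Red retained in pooled yeast measured as flow cytometry median fluorescence; 0% = buffer negative control and 100% = Enniatin B positive control; higher means more Nile Red kept so more efflux inhibition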
Yeast Mot1 SUMO: growth restoration of Mot1-301 yeast on galactose, dose response, SUMO pathway inhibitor project, whole organism, S. cerevisiae, ATP luminescence, cherry-picked samples | shares compounds with SUMO Mot1 rescue | S. cerevisiae Mot1-301 galactose growth, 24 h; -100 = growth of slx-deleted rescue strain | growth activity, percent, % at 42 µM | 2,300 tested, under 10 active;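 active = Signal drops as the depositor expects, and the fitted half-maximal dose is no more than ten times the top valid tested dose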;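 note: more negative values mean stronger growth rescue toward the control strain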
* hit, by the source's call; ? = inconclusive; . = not tested or not shown; + = active, no number.

SMILES | ATG4B inhibitor | V-ATPase pH | SUMO Mot1 rescue | AI-2 QS modul | Efflux pump inh | Yeast Mot1 SUMO
CCC(C)NCCCCOc1cc(C)cc(C(C)C)c1 (stereo not given) | -4 | 1 | 401* | 20 | 0 | 0
CC1CCCCC12NC(=O)N(CC(=O)Nc1ccc(S(=O)(=O)N3CCOCC3)cc1)C2=O (stereo not given) | 2 | 8 | 9 | 11 | 0 | .
CCCN(CC1CC1)C(=O)COc1ccccc1C(=O)NCc1ccccc1 | 7 | -6 | 802* | 7 | 0 | 1
CCCCN1C(=O)C(CC(=O)NC2CCCC2)CC(C(=O)N(C(C)C)C(C)C)=C1C (stereo not given) | . | -2 | . | . | . | .
O=C(COC(=O)/C=C/c1ccco1)Nc1ncc(C(F)(F)F)cc1Cl | 12 | 1 | 588* | 25 | 0 | 0
C=C(C)C(=O)OC1(C(F)(F)F)Oc2cc(C)ccc2NC1=O (stereo not given) | -3 | 5 | 363* | 53 | 0 | -2
COc1ccc(/C=C/C(=O)N2CCC(C(N)=O)CC2)cc1S(=O)(=O)N1CCOCC1 | -5 | 0 | 714* | 16 | 0 | -1
CCOc1c(Cl)cc(/C=N/NC(N)=S)cc1OC | -6 | -11 | -5 | -9 | 0 | .
Fc1ccc(-n2cc(-c3ccccc3)c3c(NN4CCOCC4)ncnc32)cc1 | -4 | -2 | 0 | 15 | 0 | .
O=C(NC1CCCC1)C(c1cccs1)N(C(=O)c1ccno1)c1ccccc1 (stereo not given) | -10 | 1 | 815* | 7 | 0 | 0
COc1ccccc1CCC(=O)Nc1ccc(C)cc1Cl | 0 | -1 | 10 | 4 | 0 | .
COC(=O)c1ccccc1Oc1ccc(NC(=O)c2ccco2)cc1 | 8 | 2 | 7 | 43 | 0 | .
Cc1cnc(NC(=O)CSc2nc3ccccc3s2)s1 | -7 | -4 | 395* | 12 | 0 | -1
O=C(Nc1ccccc1C(=O)O)c1cccc(NC(=O)c2ccccc2Br)c1 | 0 | 1 | 0 | 7 | 0 | .
COC(=O)C1=C(C)Nc2c(c(=O)n(C)c(=O)n2C)C1c1ccc(C)cc1 (stereo not given) | 10 | 2 | -18 | 23 | 0 | .
O=C1NC(=O)N(Cc2ccccc2)C1=O | -3 | -1 | + | 29 | 0 | 1
Cc1ccc2nc(SCC(=O)N3CCN(C(=O)c4ccco4)CC3)[nH]c2c1 | -3 | 0 | -8 | 6 | -4 | .
CN(C)S(=O)(=O)c1cccc(NC(=O)COc2nc3ccccc3nc2N2CCOCC2)c1 | -6 | 0 | 524* | 17 | 0 | 0
O=C1CC(/C=C/c2ccccc2)=Nc2ccccc2N1 | -1 | -2 | 12 | 8 | 0 | .
Cc1nn(C)c(C)c1-c1c(C#N)c(N)nc2c1CCCCCC2 | -16 | -3 | + | 9 | 0 | 0
O=S(=O)(c1cnc[nH]1)N1CCN(c2ccc(Cl)cc2)CC1 | -13 | -3 | 0 | 15 | 0 | .
CCOc1ccc(CCN2CN(C3CCCCC3)CNC2=S)cc1OCC | -2 | 0 | 431* | 6 | 0 | 1
CC1(C)CC(=O)C(C=Nc2ccc(O)c(N=CC3=C(O)CC(C)(C)CC3=O)c2)=C(O)C1 | -7 | 2 | 480* | 49 | 0 | 0
Cc1nc2ccc(Oc3ccccc3)cc2s1 | -4 | 4 | -24 | 27 | 0 | .
CCNC(=S)NNC(=O)c1ccc(=O)n(Cc2ccccc2)c1 | 1 | 1 | 834* | 6 | 0 | 0
SMILES | ATG4B inhibitor | V-ATPase pH | SUMO Mot1 rescue | AI-2 QS modul | Efflux pump inh | Yeast Mot1 SUMO
O=C(Nc1ccc(S(=O)(=O)NC2=NCCCCC2)cc1)c1ccc(C(F)(F)F)cc1 | -7 | -4 | 451* | 38 | 0 | -1
O=C(Nc1ccc([N+](=O)[O-])cn1)c1ccc2c(c1)OCO2 | -2 | 0 | 605* | 14 | 0 | 2
Cc1ccc(N(C(=O)CCl)C(C(=O)NC2CCCCC2)c2cccnc2)cc1C (stereo not given) | 6 | . | 369* | 19 | 0 | 0
Cc1ccccc1Nc1c([N+](=O)[O-])ccc2c1=NC1(CCCCC1)N=2 | -5 | -1 | 768* | 33 | 0 | 0
COC(=O)c1ccccc1NC(NC(=O)c1ccco1)C(=O)c1ccccc1 (stereo not given) | -13 | -2 | 449* | -10 | 0 | -1
CCn1nc(C)c(C2C(C#N)=C(N)OC3=C2C(=O)CC(C)(C)C3)c1C (stereo not given) | 11 | -1 | 34 | -1 | 0 | .
Cc1cnc(NC(=O)CN2CCN(c3ccccc3F)CC2)s1 | -2 | 5 | 990* | 5 | 0 | 0
CCC(C)[C@H](NC(=O)OC(C)(C)C)C(=O)NCC1CCC(C(=O)N[C@@H](Cc2ccccc2)C(=O)O)CC1 (stereo not given in full) | -7 | -1 | 628* | 10 | 0 | -1
Cc1cc(NC(=O)CCC(=O)N(Cc2cccs2)C(C(=O)NC2CCCC2)c2cccnc2)no1 (stereo not given) | -13 | -4 | -9 | 6 | 0 | .
O=C1N[C@@H](c2ccccc2)COC(=O)[C@H](Cc2ccc(F)cc2)C/C=C\C[C@H]1CC(=O)N(CCO)Cc1ccccc1 | -12 | -5 | . | . | . | .
O=C(CSc1nnc(SCc2ccc(Cl)cc2)s1)N1CCOCC1 | -7 | -3 | -13 | 43 | 0 | .
CCCOc1ccc(C(=O)NNC(=S)NC(=O)c2ccco2)cc1 | -11 | -2 | -10 | ? | 0 | .
O=C(CCc1ccccc1)N1CCN(c2ccccc2F)CC1 | -24 | -2 | 793* | 2 | 0 | 0
Cc1cc(C)n(-c2ccc(C(=O)C(C#N)c3nc4ccccc4n3C)cc2)n1 (stereo not given) | 2 | 1 | 775* | 24 | 2 | 0
CCOC(=O)c1ccc(NC(=O)c2nc[nH]c2C(=O)N(C)CCO)cc1 | . | 1 | . | . | . | .
CCN1C(=O)c2cccc3c(S(=O)(=O)Nc4ccc(OC)cc4OC)ccc1c23 | 5 | -3 | 768* | 21 | 0 | 0
Cc1ccc(SC[C@H](C)CN2CC[C@H](C)CCC2=O)cc1 | 0 | -3 | 460* | 5 | 0 | 0
CC(=O)Nc1ccc(C(=O)NCCCOC(C)C)cc1 | -13 | 0 | 798* | 38 | 0 | 0
CCC(CC)C(=O)N1CCCC(c2nc(-c3cccs3)no2)C1 (stereo not given) | -7 | -3 | 503* | -10 | 0 | 1
Cc1n[nH]c(=O)nc1NCc1ccc(Cl)cc1 | 5 | 1 | 627* | 21 | 0 | 0
